We go through 90 molecules from PubChem BioAssay AID504848 (National Center for Advancing Translational Sciences (NCATS), 2011).

Among all 2,300 compounds or so, about 1,400 (61%) were called active. Roughly 29% stayed inconclusive and do not appear here. The set was probably picked from earlier hits. The list shows a part of the results. Values without a mark were called inactive. Calls follow the shape of the dose curve; as a rule, active = well fitted inhibition curve with a large enough effect; inconclusive = small, poorly fitted or top-dose-only effect, or effect the other way; inactive = no such curve, though single readings can be large or run the other way. Square brackets hold non-standard residues; d marks the D form. Peptide text beside a SMILES is read from it. * marks the point of attachment. ξ: configuration not given here. ξF = NC(Cc1ccccc1)C(=O)O; Cbz = O=C(OCc1ccccc1)*
% is scaled to controls: 0 for no effect and ±100 for the full control effect; potency is read from the fitted curve at half-maximal effect.

The assay is described as follows: Confirmation screen for delayed death inhibitors of the malarial parasite plastid, 96 hour incubation. Also: nearly all actives have a fitted effect of over 60% in size. Particulars: P. falciparum luciferase growth in erythrocytes; series mostly up to 28.7 µM; activity change, negative = inhibition: at the top concentration. The procedure, abridged: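 Two-generation (96 h, 37 C) exposure of P. falciparum carrying an integrated firefly luciferase reporter in erythrocytes, 0.1% parasitemia and 2% hematocrit final, Albumax-supplemented RPMI. Luminescence decrease measures growth inhibition.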
Take `Clc1ccccc1Cn1c(/C=C/c2ccco2)nc2ccccc21`: the Potency was 11.2 µM (active).
For `CCOc1ccc(C(C)=O)cc1COc1ccc(-c2nnco2)cc1`, the Potency is 11.2 µM (active).
Take `COc1cc(-c2ccc(NC(=O)NC3CC3)c(OC)c2)ccc1NC(=O)NC1CC1`: the Potency is 11.2 µM (active).
For the molecule `COc1ccc(/C=C2\CCC/C(=C\C=N\N(C)C)C2=O)cc1`, the Potency was 12.6 µM (active).
As to `Cn1c(CCN2CCCCC2)nc2cc([N+](=O)[O-])ccc21`, the “activity change, negative = inhibition” value is -17.4%.
`O=C(NCc1ccccc1)C1=C[C@@H](c2coc3ccccc3c2=O)C[C@@H](OCc2ccc(CO)cc2)O1`: the Potency is 7.08 µM (active).
As to `O=C(COc1ccc(Br)cc1)Nc1cc(S(=O)(=O)N2CCCCC2)ccc1N1CCCCC1`, the Potency was 3.98 µM (active).
Consider `Cc1ccc(C(=O)C[n+]2ccccc2C)cc1[N+](=O)[O-]`, for which the Potency was 11.2 µM (active).
`CCC(C(=O)O)C1OC(C(C)C(O)C(C)C(=O)C(CC)C2OC3(C=CC(O)C4(CCC(C)(C5CCC(O)(CC)C(C)O5)O4)O3)C(C)CC2C)C(C)CC1C` (stereo not given): the Potency was 0.178 µM (active).
On the same count and under the same terms, for `CN(C)c1ccc2nc3ccc(=[N+](C)C)cc-3sc2c1` the value was 0.0631 µM (active); for `OC(c1ccccc1)(c1ccccc1)C1CCN(C(=S)NCCc2ccccc2)CC1`, 5.01 µM (active); for `CCc1ccc(NC2=CC(=O)C(=O)c3ccccc32)cc1`, 0.447 µM (active).
In the case of `COCCn1c(C)cc(C(=O)CSc2cc(C)c3ccc(OC)cc3n2)c1C`, the Potency was 17.8 µM (active).
In the case of `Cc1cc(=O)n2nc(N3CCC(C(=O)NCCc4ccc(Cl)cc4)CC3)sc2n1`, the Potency was 10 µM (active).
With `C/C(=N\NC(=S)NCC(C)(C)C)c1cc(F)cc(F)c1O`, the Potency was 11.2 µM (active).
On to `CCc1ccc(N/C(SCc2cccc(F)c2)=C(/C#N)C(=O)NCc2ccco2)cc1`, for which the Potency was 7.94 µM (active).
`CCOC(=O)CNC(=O)C(Cc1ccccc1)NC(=O)OCc1ccccc1` (stereo not given) (Cbz-[ξF]-Gly-OEt): the “activity change, negative = inhibition” value was -6.51%.
Regarding `CCOC(=O)C1CCN(c2c(NCc3ccc(C(=O)NCCC(C)C)cc3)c(=O)c2=O)CC1`, the Potency is 1.12 µM (active).
Same read-out and setting: the figure for `CO[C@H](C(=O)[C@@H](O)[C@@H](C)O)C1Cc2cc3cc(O[C@H]4C[C@@H](O[C@H]5C[C@@H](O)[C@H](O)[C@@H](C)O5)[C@@H](O)[C@@H](C)O4)c(C)c(O)c3c(O)c2C(=O)[C@H]1O[C@H]1C[C@@H](O[C@H]2C[C@@H](O[C@H]3C[C@](C)(O)[C@H](O)[C@@H](C)O3)[C@H](O)[C@@H](C)O2)[C@H](O)[C@@H](C)O1` (stereo not given in full) is 0.562 µM (active).
As to `CCC(C)[C@H](NC(=O)NCCCOC(C)C)C(=O)OC` (stereo not given in full), the “activity change, negative = inhibition” value was -4.01%.
In the case of `CCc1ccc(C(=O)NNc2ccc(C)c(Cl)c2)cc1`, the “activity change, negative = inhibition” value is -10.3%.
On to `NC(=O)CC(NC(=O)Cc1ccc(Br)cc1)c1ccc(NC2CC3CCC2C3)c([N+](=O)[O-])c1` (stereo not given), for which the Potency is 12.6 µM (active).
The same measure, in the same setting: for `Cc1ccc(S(=O)(=O)N(Cc2ccccc2)c2ccccc2C(=O)Nc2ccccc2C(=O)NCc2ccco2)cc1` the value was 2.24 µM (active); for `O=C(c1ccc(S(=O)(=O)Cc2cc(F)ccc2F)c([N+](=O)[O-])c1)N1CCCC1`, 7.94 µM (active).
As to `O=C1CSC(c2cccnc2)N1CCc1ccccn1` (stereo not given), the “activity change, negative = inhibition” value was 3.07%.
Regarding `Cc1ccc(C(=O)NCCc2nnc3ccc(SCC(=O)NCc4ccc(F)cc4)nn23)cc1`, the Potency was 7.94 µM (active).
`O=C(Cn1c(=O)c(=O)n(Cc2ccccc2)c2ccc(Cl)cc21)Nc1cccc(F)c1`: the Potency was 12.6 µM (active).
Take `CCOc1ccccc1CNC(=O)c1cc2oc3ccccc3c2n1CC`: the Potency is 12.6 µM (active).
The same measure, in the same setting: for `COc1ccc(CCN2CCCn3c2nc2c3c(=O)n(Cc3ccccc3F)c(=O)n2C)cc1OC` the value was 2.24 µM (active); for `COc1ccc(C(=S)N2CCN(c3ccccc3C)CC2)cc1`, 12.6 µM (active).
The same measure, in the same setting: for `COc1cnc(-c2ccccn2)nc1N(C)c1ccccc1` the value was 2 µM (active).
In the case of `Cc1ncc(CO)c(/C=N/NC(=S)Nc2ccc(F)cc2)c1O`, the Potency is 14.1 µM (active).
The same measure, in the same setting: for `CN(CCCNC(=O)c1ccc(CS(=O)c2ccc(Br)cc2)o1)Cc1ccccc1` (stereo not given) the value was 1.78 µM (active).
With `Fc1ccc(CNc2ccc(N3CCN(Cc4ccccc4)CC3)cc2)cc1`, the Potency was 12.6 µM (active).
As to `OC(CN1C2=NCCN2c2ccccc21)c1ccc2c(c1)OCO2` (stereo not given), the Potency was 2.51 µM (active).
The same measure, in the same setting: the figure for `CCCCCNc1nc2sc3c(c2c(=O)n1-c1cccc(Cl)c1)CCN(C)C3` is 2.24 µM (active); for `CCN(CC)C(=O)COc1coc(CN2CCN(c3cccc(Cl)c3)CC2)cc1=O` it is 4.47 µM (active); for `O=C(Nc1ccc(N2CCN(C(=O)c3ccccc3)CC2)cc1)c1ccc([N+](=O)[O-])o1` it is 3.16 µM (active).
For `COc1ccc(Cn2c(-c3ccc(Br)cc3)c[n+]3ccccc23)cc1`, the Potency is 0.562 µM (active).
With `CCc1ccc(OCCNC(=O)c2ccco2)cc1`, the Potency was 12.6 µM (active).
Regarding `COc1ccccc1NS(=O)(=O)c1ccc(NN=C2CCCC2)c([N+](=O)[O-])c1`, the Potency is 11.2 µM (active).
`Cc1noc(C)c1C(=O)Nc1nc(-c2ccc(F)cc2)cs1`: the “activity change, negative = inhibition” value is 8.57%.
For the molecule `Cc1cccc(N(Cc2ccccc2)C(=O)CN2C(=O)NC3(CCCCC3C)C2=O)c1` (stereo not given), the Potency was 11.2 µM (active).
As to `COc1cc(CN2CCN(CC#Cc3ccccc3)CC2CCO)cc(OC)c1` (stereo not given), the Potency was 14.1 µM (active).
Turning to `COc1ccccc1CNC(=O)c1ccc(-c2ccccc2Cl)o1`, the Potency was 6.31 µM (active).
Turning to `Cc1ccc2c(c1)c1c3n2CCN(C(=O)CCl)C3CCC1` (stereo not given), the Potency is 14.1 µM (active).
Same read-out and setting: for `CC[C@@H]1CC=C[C@H]2[C@H]1C(=O)N(Cc1ccccc1)[C@H]2c1ccoc1` the value was 7.08 µM (active); for `O=S(=O)(c1ccc(F)cc1)N1CCN(c2nc(-c3ccc(F)cc3)cs2)CC1`, 11.2 µM (active).
Still for that read-out and setting: for `COC(=O)c1ccc(C2N=C(c3cccs3)CC(c3ccccc3O)N2)cc1` (stereo not given) the value was 5.62 µM (active).
In the case of `Cc1c(NC(=O)c2ccc(Cl)c(S(=O)(=O)N3CCCCC3)c2)c(=O)n(-c2ccccc2)n1C`, the Potency is 10 µM (active).
With `CN(C)S(=O)(=O)c1cc(NC(=O)c2cc(=O)c3ccccc3o2)ccc1Cl`, the Potency was 5.01 µM (active).
Take `COc1ccc(C)cc1S(=O)(=O)Nc1cccc(-c2ccc(N3CCCCCC3)nn2)c1`: the Potency was 10 µM (active).
With `Cc1ccc(CN(Cc2ccccn2)C(=O)Nc2ccc(C)c(C)c2)cc1`, the Potency is 15.8 µM (active).
On the same count and under the same terms, for `COc1ccc(Cl)cc1NC(=O)C(C)NC(c1ccccc1)c1ccccc1` (stereo not given) the value was 5.62 µM (active).
`Cc1onc(-c2c(Cl)cccc2Cl)c1C(=O)N=C(N)N1CC(C)OC(C)C1` (stereo not given): the Potency is 7.08 µM (active).
As to `COc1ccc(Cl)cc1/C=C/c1ccc2cccc(O)c2n1`, the Potency is 5.62 µM (active).
Take `COc1ccc(C(C)=O)cc1CSc1nc2ccccc2c(=O)n1-c1ccccc1C`: the Potency was 7.94 µM (active).
In the case of `COc1ccccc1-c1cc(C(=O)N/N=C/c2ccc(C)o2)c2ccccc2n1`, the “activity change, negative = inhibition” value was -20.2%.
With `CCCCCCCNC(=O)C1(CC2CC(c3ccc(Cl)cc3)=NO2)CCN(C(=O)Cc2ccc(F)cc2)CC1` (stereo not given), the Potency was 7.94 µM (active).
Consider `COc1ccc(CC(=O)NCC2CCCN(Cc3ccc(F)c(OC)c3)C2)cc1` (stereo not given), for which the Potency was 7.08 µM (active).
Regarding `CC(C)[C@H](NC(=O)N1CCn2c1nc1ccccc12)C(=O)N[C@H](C(=O)O)c1ccccc1`, the “activity change, negative = inhibition” value was -11.3%.
In the case of `CCN1C/C(=C/c2ccc(OC)c(O)c2)C(=O)/C(=C/c2ccc(OC)c(O)c2)C1`, the Potency is 14.1 µM (active).
For the molecule `CN(Cc1c(C(=O)N/N=C/c2cccc(O)c2)nnn1-c1nonc1N)c1ccccc1`, the “activity change, negative = inhibition” value is -21.5%.
Consider `Cc1nc(-c2ccccn2)sc1C(=O)Nc1ccc(Cl)c(Cl)c1`, for which the “activity change, negative = inhibition” value was -23%.
As for `Cc1cccc(Cn2nc(C(C)(C)C)cc2C(=O)Nc2ccc(F)cc2)c1`, the Potency was 3.55 µM (active).
Consider `CCN(CC)CCNC(=O)c1ccc(NC(=O)c2ccccc2-c2ccc(C(F)(F)F)cc2)cc1`, for which the Potency is 11.2 µM (active).
Consider `CN(CCC#N)C(=O)COC(=O)c1ccc2[nH]c3c(c2c1)CCCC3`, for which the “activity change, negative = inhibition” value was -21.3%.
Consider `CSc1ccc(CNc2cccc3ccccc23)cc1`, for which the “activity change, negative = inhibition” value was -25.4%.
`Fc1cccc(CNc2ncnc3ccc(-c4ccc5c(c4)OCO5)cc23)c1`: the Potency is 4.47 µM (active).
The same measure, in the same setting: the figure for `Cc1ccc(S(=O)(=O)Nc2cc(=O)[nH]c(SCc3ccc(Cl)cc3)n2)cc1` is 11.2 µM (active).
As for `Cc1ccc(-c2cc(=O)c3ccc(F)cc3[nH]2)cc1`, the Potency is 3.98 µM (active).
On the same count and under the same terms, the figure for `CC(C)C[C@@H](NC(=O)[C@H](Cc1ccccc1)NC(=O)c1cnccn1)B(O)O` is 0.178 µM (active); for `COc1ccc(-c2cc(-c3ccccc3)nc(SC(C)C(=O)O)c2C#N)cc1` (stereo not given) it is 10 µM (active).
As to `CC(C)(C(=O)N[C@H](CO)c1ccccc1)C(=O)N[C@H](CO)c1ccccc1`, the “activity change, negative = inhibition” value was -4.34%.
Consider `N#C/C(=C\C=C\c1ccccc1[N+](=O)[O-])C(=O)NC1CCCCC1`, for which the Potency was 5.01 µM (active).
With `CCC(=O)N1CCc2cc(Br)cc(S(=O)(=O)NCc3ccco3)c21`, the Potency was 12.6 µM (active).
As to `CSc1ccc(/C=C/C(=O)c2ccc(NC(=O)C(C)C)cc2)cc1`, the “activity change, negative = inhibition” value was -105%.
For the molecule `Cc1cccc(CSc2cccc3cccnc23)c1`, the Potency is 12.6 µM (active).
For the molecule `CCc1c(C(=O)NC2CCCc3ccccc32)[nH]c(C)c1C(C)=O` (stereo not given), the “activity change, negative = inhibition” value is -14.9%.
With `CC(=O)c1ccc(NC(=S)Nc2ccc3cn[nH]c3c2)cc1`, the “activity change, negative = inhibition” value is 0.644%.
With `COc1ccccc1-n1nnnc1S(=O)(=O)Cc1ccc(Cl)cc1`, the Potency was 7.08 µM (active).
With `COc1ccc(C(=O)Nc2nnc(S(=O)(=O)N3CCOCC3)s2)cc1`, the Potency is 15.8 µM (active).
`COc1ccccc1NC(=O)c1ccc2nc(-c3ccccc3)c(-c3ccccc3)nc2c1`: the “activity change, negative = inhibition” value is 2.71%.
On to `CCOc1ccccc1CNC(=O)c1cc2oc3ccccc3c2n1C`, for which the Potency is 12.6 µM (active).
As for `CCOC(=O)c1c(NC(=O)c2c(-c3ccccc3)noc2C)sc(C)c1-c1ccccc1`, the Potency was 5.01 µM (active).
The same measure, in the same setting: for `CCN(CC)c1ccc(/C=C/c2cccc[n+]2C)c(OC)c1` the value was 0.141 µM (active); for `CC1=C(C(=O)NC2CC(C)(C)Cc3c2cnn3-c2ccc(C)cc2)OCCO1` (stereo not given), 11.2 µM (active); for `O=C(CSc1nc2ccccc2n1-c1ccccc1)Nc1ncc(Cl)cc1Cl`, 10 µM (active).
On the same count and under the same terms, for `CCn1c2ccccc2c2cc(/C=N/n3cn[nH]c3=S)ccc21` the value was 6.31 µM (active); for `COC(=O)c1c(-n2c(C)cc(C=O)c2C)sc2c1CCCC2`, 12.6 µM (active).
